Casp6 inh: human caspase-6 inhibitors, primary screen, biochemical, VEID-R110 fluorescence, single point, set 2 | P55212 | purified caspase-6, Z-VEID-R110 cleavage fluorescence | inhibition, % at 12.5 µM | 350,000 compounds, 0.53% hits;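 active means mean inhibition across replicates at least about 35%, with every replicate also reaching that limit, limit read from the data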;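 further: 0% = median of neutral control wells and 100% = no fluorescence left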
Target sequence (P55212 24-179 limits assumed): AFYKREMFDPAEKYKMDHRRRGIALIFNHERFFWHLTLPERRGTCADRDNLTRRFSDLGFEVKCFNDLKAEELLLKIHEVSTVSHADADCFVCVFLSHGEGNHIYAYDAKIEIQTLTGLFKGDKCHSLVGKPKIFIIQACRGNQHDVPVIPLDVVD
Target sequence (P55212 194-293 limits assumed): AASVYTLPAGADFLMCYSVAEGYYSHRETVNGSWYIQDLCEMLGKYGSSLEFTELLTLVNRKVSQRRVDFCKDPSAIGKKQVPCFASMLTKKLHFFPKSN
ERAP1 inh: human ERAP1 aminopeptidase inhibitors, primary screen, biochemical, single point, plate reader | Endoplasmic reticulum aminopeptidase 1 (Homo sapiens), Q9NZ08 | 340,000 compounds, 0.15% hits | inhibition, % at 10.7 µM | recombinant ERAP1, Leu-AMC fluorescence, 60 min;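 active means mean replicate inhibition of at least 30%, or all replicates individually reaching that 30% level; inactive means mean below 30% and not every replicate reaching it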;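 further: 0% = neutral control wells and 100% = L-leucinethiol positive control wells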
SIRT5 block: SIRT5 desuccinylase inhibitors, primary screen, biochemical, fluorescence imaging, single point, set 5. 330,000 compounds, 1.1% hits. inhibition, % at 15 µM. Purified SirT5, succinyl-peptide AMC, trypsin-coupled fluorescence. NAD-dependent protein deacylase sirtuin-5, mitochondrial (Homo sapiens), Q9NXA8; in the data active means inhibition above about 15%
FGF22 binding: binders of human FGF22 protein, primary screen, FGF22 synaptogenesis inhibitor project, biophysical, thermal shift, single point; Fibroblast growth factor 22 (Homo sapiens), Q9HCT0; recombinant FGF22 thermal shift, SYPRO orange fluorescence; percent of sucrose octasulfate shift, DMSO zero; activity (Tm shift, normalised), % at 9.99 µM; 340,000 compounds, 1.5% hits; AID 651658, 2012;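 active means mean Tm shift, scaled 0 neutral to 100 positive control, at about 1.3% or above, every replicate too, limit read from the data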
Target sequence (Q9HCT0 whole entry, looked up): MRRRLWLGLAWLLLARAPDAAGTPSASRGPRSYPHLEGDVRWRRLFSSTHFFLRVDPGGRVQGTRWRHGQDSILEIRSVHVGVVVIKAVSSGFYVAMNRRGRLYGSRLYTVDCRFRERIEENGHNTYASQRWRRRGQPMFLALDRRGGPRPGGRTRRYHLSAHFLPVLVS
The depositor's hits bear a star; x = not tested or not shown. In the library only some 3.1% were active in any assay of this set; here they are far more common.

SMILES	Casp6 inh	ERAP1 inh	SIRT5 block	FGF22 binding
COc1ccc(C(=O)N/C(=C\c2cc(OC)c(OC)cc2[N+](=O)[O-])C(=O)NCCO)cc1	2	8	2	0
CC(=O)c1ccc(NC(=O)C2CCCN(C(=O)c3ccc(Cl)cc3)C2)cc1 (stereo not given)	3	2	-4	0
CNC[C@H]1OCCCC[C@@H](C)Oc2ccc(NS(=O)(=O)c3ccc(OC)cc3)cc2C(=O)N([C@H](C)CO)C[C@H]1C	0	2	-2	0
C[C@H]1CN([C@@H](C)CO)C(=O)c2c(c3ccccc3n2C)-c2ccccc2CO[C@H]1CN(C)Cc1ccc(C(=O)O)cc1	3	1	-2	0
Nc1c(Br)cc(Br)c2c1[nH]c(=O)c1ccccc12	39*	6	x	0
COc1ccc(-c2cc3c(=O)n(CC(=O)NCCCN4CCN(Cc5ccccc5)CC4)ncn3n2)cc1	40*	-2	5	0
COc1ccccc1-c1ccc2c(c1)O[C@H](CN(C)S(=O)(=O)c1ccc(F)cc1)[C@H](C)CN([C@@H](C)CO)S2(=O)=O	-3	-2	18*	0
O=C(Nc1ccc(CN2CCOCC2)cc1)c1cc(Br)ccc1Cl	-1	0	-2	0
CN1CCN(C(=O)C[C@@H]2C[C@H]3c4cc(NC(=O)C5CCOCC5)ccc4O[C@H]3[C@H](CO)O2)CC1	-2	1	-5	x
COc1ccc(C2(CNC(=O)C(=O)Nc3ccc(C)cc3)CCOCC2)cc1	-4	-1	-5	43*
OC[C@@H]1CC[C@@H]2O[C@H](CCc3ccc(C#CCc4ccccc4)cc3)[C@@H](n3cc(-c4ccccc4)nn3)C[C@@H]2O1	x	x	1	0
COc1ccc(-c2noc(Cn3cc(S(=O)(=O)N4CCCC4)ccc3=O)n2)cc1	6	2	22*	0
COc1ccc(/C=N/NC(=O)C(=O)NCc2cccnc2)cc1	2	0	4	44*
COCC(=O)N1C[C@@H]2[C@H](c3ccccc31)[C@@H](CO)N2C(=O)c1ccccc1F	1	4	1	1
CC(C)CNC(C)C(=O)Nc1ccc(S(N)(=O)=O)cc1 (stereo not given)	-1	4	-2	43*
Cc1cc(NC(=O)c2ccc(F)cc2)no1	0	-1	x	0
O=C(Nc1cccc(O)c1)c1ccc([N+](=O)[O-])cc1Cl	0	-2	-3	43*
CNC[C@H]1Oc2ccc(NC(=O)Nc3ccc(C(F)(F)F)cc3)cc2C(=O)N([C@@H](C)CO)C[C@@H]1C	-4	-1	-3	0
COc1ccn(C2CCCCO2)c(=O)n1 (stereo not given)	2	3	x	43*
COc1ccc(S(=O)(=O)Nc2ccc3c(c2)C(=O)N([C@@H](C)CO)C[C@H](C)[C@@H](CN(C)Cc2ccc(C(F)(F)F)cc2)OCCCC[C@H](C)O3)cc1	-1	5	17*	0
O=C(N/N=C/c1ccoc1)c1cc(O)cc(O)c1	74*	-2	2	0
CS(=O)(=O)c1ccc(Cl)c(NC(=O)CSc2nnc3n2CCCCC3)c1	0	0	x	44*
COc1ccc2c3c([nH]c2c1)[C@@H](CO)N(S(C)(=O)=O)CC31CN(C(=O)Nc2ccccc2)C1	2	-1	-3	-1
COc1ccccc1S(=O)(=O)N(C)C[C@@H]1Oc2cc(C#CCC3CCCC3)ccc2S(=O)(=O)N([C@@H](C)CO)C[C@H]1C	2	0	12	0
O=C(C[C@@H]1C[C@H]2c3cc(NS(=O)(=O)c4ccc(F)cc4)ccc3O[C@H]2[C@H](CO)O1)NCc1ccc(-c2ccccc2)cc1	-1	2	20*	x
SMILES	Casp6 inh	ERAP1 inh	SIRT5 block	FGF22 binding
CC(C)c1ccc(S(=O)(=O)N2CCN(CC(=O)c3ccc(O)c(O)c3)CC2)cc1	57*	2	5	-1
O=C(NCc1nnc(SCC(=O)N2CCc3ccccc32)o1)c1ccco1	0	-3	0	43*
O=C(/C=C/c1ccc(F)cc1)c1cc(Br)ccc1O	0	x	16*	0
N#Cc1ccc(NC(=O)Nc2ccc(Oc3ccc(NC(=O)Nc4ccc(C#N)cc4)cc3)cc2)cc1	-2	-3	-2	0
C[C@H](CO)N1C[C@H](C)[C@@H](CN(C)CC2CCCCC2)Oc2ccc(NS(=O)(=O)c3ccc(Cl)cc3)cc2CC1=O	-3	-2	18*	0
CCCCCCCCNC(=O)c1cccnc1SCC(=O)Nc1ccccc1OC	-1	-2	x	39*
Cc1ccc(OCc2nnc(SC(C)C(=O)O)n2Cc2ccccc2)cc1 (stereo not given)	1	4	-1	42
Nc1cccc(C(=O)Nc2ccc3nc(-c4cccnc4)[nH]c3c2)c1	5	-2	-4	0
NC(=O)[C@@H]1CCCN1Cc1nc(-c2cccs2)no1	-2	-2	2	1
C[C@H]1CN([C@@H](C)CO)S(=O)(=O)c2ccc(C#CC3CCCC3)cc2O[C@@H]1CN(C)Cc1cccnc1	-3	-1	17*	-1
Cc1[nH]n(-c2nc(-c3ccc(Cl)cc3)cs2)c(=O)c1N=Nc1ccc(O)cc1	2	0	0	43*
Cc1cc(C)c(S(C)(=O)=O)c(N(C)N)n1	0	11	0	43*
COCC(=O)Nc1ccc2c(c1)C(=O)N(C)C[C@@H](OC)[C@@H](C)CN(CC1CCCCC1)[C@H](C)CO2	-3	1	0	0
C[C@@H]1CCCCO[C@H](CN(C)C(=O)Nc2cccc3ccccc23)[C@H](C)CN([C@H](C)CO)C(=O)c2cc(NS(C)(=O)=O)ccc2O1	-3	-6	5	0
COc1ccc(C=C2SC(=S)N(CCCC(=O)Nc3ccc(C(=O)O)c(O)c3)C2=O)cc1OC	26	35*	53*	0
O=C(NN=Cc1ccccc1OC(F)F)c1cccc(S(=O)(=O)N2CCCC2)c1	1	1	0	0
COC(=O)[C@]1(C)N[C@H](CN(C)C(C)=O)[C@@H]2C(=O)N(Cc3ccccc3)C(=O)[C@@H]21	1	0	x	44*
COc1cccc(S(=O)(=O)Nc2ccc3c(c2)[C@H]2C[C@H](CC(=O)NCc4ccccc4F)O[C@@H](CO)[C@H]2O3)c1	1	2	-1	-1
Cc1cc(C)c2sc(C)[n+](CCCS(=O)(=O)[O-])c2c1	-3	97*	6	0
C#Cc1ccc([C@H]2C=C(C(=O)OCC=C)O[C@@H](OCc3ccc(CO)cc3)C2)cc1	x	-2	x	0
CC(C)(C)C1CCC(=NNc2nc3ccccc3[nH]2)CC1 (stereo not given)	-4	2	19*	x
COc1ccc(S(=O)(=O)Nc2ccc3c(c2)CC(=O)N([C@H](C)CO)C[C@H](C)[C@H](CN(C)Cc2ccc(Oc4ccccc4)cc2)O3)cc1	x	2	12	0
Nc1cc(=O)[nH]n1C1CCCCC1	-2	2	0	43*

Compound activity (PubChem BioAssay)
